Here are results for 16 compounds from PubChem BioAssay (EPA / NIEHS).

The source made the active and inactive calls. Rule for the calls: active = hit-call score of the fitted dose curve at least 0.9, where 1 is the maximum; inactive = score below 0.9.

The experiment is described as follows: IUF_NPC2a_radial_glia_migration_72hr: Leibniz Research Institute for Environmental Medicine (IUF) 72-hour Neural Progenitor Cell Migration Assay for Radial Glia Migration (NPC2a) (AID 2284299). Here is the method: IUF_NPC2-5 is a cell-based, multiplexed assay that uses hNPC, a human primary neural progenitor cells, with measurements taken at 72 or 120 hours after chemical dosing in a 96-well plate. Human neural progenitor cells (hNPC) are generated from human fetal brain cortex at gestational week (GW) 16-19. In the neural progenitor cell migration and differentiation assay (NPC2-5), hNPCs grown as spheres are plated on an extracellular matrix and migrate and differentiate out of the sphere core. The processes radial glia migration, neuronal and oligodendrocyte migration as well as neuronal differentiation, neuronal morphology and oligodendrocyte differentiation are studied using automated phase contrast imaging and automated fluorescence imaging in combination with high content image analysis. In parallel, the cell viability is assessed using an alamar blue viability assay and the cytotoxicity using a lactate dehydrogenase dependent membrane integrity assay.IUF_NPC2a_radial glia_migration_72hr is one of 12 assay components measured from the IUF_NPC2-5 assay. The migration distance of radial glia at 72 hr is assessed in um from the edge of the sphere core to the edge of the migration area based on brightfield images of each well. Therefore, each plate is scanned using a high content imaging device. Images are exported and the migration distance is measured manually in four directions using ImageJ. The mean of four measures per well is used as raw data input.Data from the IUF_NPC2a_radial_glia_migration_72hr component was analyzed at the endpoint IUF_NPC2a_radial_glia_migration_72hr in the positive analysis fitting direction relative to DMSO as the negative control and baseline of activity. Using a type of migration reporter, gain or loss-of-signal activity can be used to understand developmental effects.
Culture protocol: After the cell expansion period the cells are cultured for up to four weeks in which they are passaged every week as described in 3.6. Between one to three days after passaging spheres at a size of 0.3 mm are picked for the test method. For the assessment of neural progenitor cell migration and differentiation, the spheres are plated on poly-D-lysine/laminin coated 96-well flat bottom plates in differentiation medium (N2) to initiate migration and differentiation. Thereby one 0.3 mm big sphere is plated in the middle of a well. The differentiation medium consists of DMEM and Ham's F12 at a ratio of 3 to 1 supplemented with 1% N2 and 1% penicillin and streptomycin. Within 5 days NPCs radially migrate out of the sphere core and differentiate into radial glia cells (nestin positive), neurons (TUBB3 positive), oligodendrocytes (O4 positive) and astrocytes (GFAP positive). Cultivation during the test method is performed at 37C and 5% CO2 at a ph of 7.2-7.6.Exposure: 0.3 mm big hNPC are plated in the already prepared test conditions. Exposure starts at day 0 of differentiation and is continued over five days of differentiation until the experiment is terminated. Cells are fed with fresh medium at day 3 of differentiation. Therefore, half of the test condition solution (e.g. solvent control or compound dilution) is replaced by freshly prepared test condition solution.Test Method: Migration distance and cytotoxicity is determined after 72 hours based on brightfield images of each well. The assay is terminated by the assessment of cell viability and cytotoxicity as well as cell fixation after 120 h. Immunocytochemistry is performed for Hoechst positive nuclei, TUBB3 positive neurons and O4 positive oligodendrocytes. On the ICC images, migration after 120 hours, neuronal and oligodendrocyte number, neuronal morphology and neuron/oligodendrocyte specific migration is assessed. immunocytochemical staining (ICC) generates an image for each sphere. The plates are scanned using an automated high content imaging device and all nuclei and their positions are determined automatically based on their intensity and size. […]
Consider `CC(C)O`, for which the outcome was inactive. Regarding `CC(C)c1nn(C(=O)NC(C)(C)C)c(=O)n1N`, the compound was classed as inactive.

As for `O=C1CC2(CCCC2)CC(=O)N1CCCCN1CCN(c2ncccn2)CC1`, the compound was called inactive. The same measure, in the same setting: next, `CCCCOCCOP(=O)(O)OCCOCCCC`: “inactive”. Take `CCCCCC(C)(CC)C(=O)NC` (stereo unspecified): the AC50 – broadly, the midpoint of the concentration-response curve, whichever way the signal moves – was 1.02 µM (active).

Consider `CC(=O)OC/N=[N+](\C)[O-]`, for which the result was inactive. For the compound `CC(CNC(=S)[S-])NC(=S)[S-].[Zn+2]` (stereo unspecified), the result was inactive. On the same count and under the same terms, the same measure for `Cc1[nH]n(C)c(=O)c1C(=O)c1ccc(C(F)(F)F)cc1S(C)(=O)=O`: “inactive”; for `BrC1CC(Br)CC(Br)CC(Br)CC(Br)CC(Br)C1` (stereo unspecified): “inactive”.

`CN(C)CCCn1cc(C2=C(c3c[nH]c4ccccc34)C(=O)NC2=O)c2ccccc21`: the half-maximal activity concentration (AC50) was 11.3 µM (active). `CCc1ccccc1`: the call was inactive. `C[C@@H]1CCO[C@H]2Cn3cc(C(=O)NCc4ccc(F)cc4F)c(=O)c(O)c3C(=O)N12`: the compound was classed as inactive.

Regarding `F`, the compound was called inactive. As for `CCCCCC=C(C)C(CC)CCO` (stereo unspecified), the compound was classed as inactive. With `C[C@@H]1CC[C@@H](C(C)(C)O)[C@H](O)C1`, the compound was called inactive.

`CC(=O)N[C@@H](CC(=O)O)C(=O)O`: the outcome was inactive.
